PubChem BioAssay (EPA / NIEHS)
Records with an inconclusive call do not appear. Calls of active or inactive are those of the source. The calls were made as follows, unless noted: active = hit-call score of the fitted dose curve at least 0.9, where 1 is the maximum; inactive = score below 0.9.

Columns and labels:
[1] = ATG_PXRE_CIS: Attagene CIS-FACTORIAL HepG2 Assay for human Pregnane X Receptor Element (PXRE) (AID 2282957); details: HepG2 Attagene CIS-FACTORIAL PXRE reporter, mRNA; actives raise or lower the signal
Method in brief: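 Transiently transfected HepG2 cells were dosed and incubated for 24 h. RNA was then isolated, DNase-treated, reverse-transcribed and reporter sequences amplified. Labeled, HpaI-digested fragments were quantified by capillary electrophoresis against DMSO.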

[2] = ATG_PPRE_CIS: Attagene CIS-FACTORIAL HepG2 Assay for human Peroxisome Proliferator-activated Response Element (PPRE) (AID 2282958); details: HepG2 PPRE cis-element reporter, Attagene transcription factor profiling; actives raise or lower the signal
Method in brief: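 Read-out: fluorescent reporter mRNA fragments resolved by capillary electrophoresis after RT-PCR. HepG2 cells carried transiently transfected PPRE-driven cis reporter constructs and were dosed for 24 h; gain or loss of signal fitted relative to DMSO.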

[3] = ATG_Sox_CIS: Attagene CIS-FACTORIAL HepG2 Assay for human SRY-box transcription factor (SOX) (AID 2282960); details: HepG2 Attagene cis-factorial SOX reporter, mRNA; actives raise or lower the signal
Method in brief: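 Read-out: fluorescent RT-PCR products of SOX1-linked reporter transcripts resolved by capillary electrophoresis, fitted bidirectionally against DMSO. Transiently transfected HepG2 cells, 24 h after chemical exposure, endogenous transcription factor activity.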

[4] = biological target: Transcription factor Sp1 (Homo sapiens) (UniProt P08047); experiment: ATG_Sp1_CIS: Attagene CIS-FACTORIAL HepG2 Assay for human Specificity Protein 1 (Sp1) (AID 2282961); details: HepG2 Sp1 cis-reporter transcription, actives raise or lower the signal
Method in brief: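 Read-out: fluorescence of 6-FAM-labeled, HpaI-digested RT-PCR products separated by capillary electrophoresis. HepG2 cells carried transfected cis-element reporter units and were exposed to chemicals for 24 h; gain or loss of signal fitted relative to DMSO.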

[5] = ATG_SREBP_CIS: Attagene CIS-FACTORIAL HepG2 Assay for human Sterol Regulatory Element Binding (SREBP) (AID 2282962); details: HepG2 Attagene cis-factorial SREBP reporter, mRNA; actives raise or lower the signal
Method in brief: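 HepG2 cells transiently transfected with multiplexed cis-promoter reporter units sensing endogenous transcription factors; reporter mRNA measured 24 h after dosing by RT-PCR, 6-FAM labeling, HpaI digestion and capillary electrophoresis. Bidirectional fit versus DMSO.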

[6] = biological target: Signal transducer and activator of transcription 3 (Homo sapiens) (UniProt P40763); experiment: ATG_STAT3_CIS: Attagene CIS-FACTORIAL HepG2 Assay for human Signal Transducer and Activator of Transcription 3 (STAT3) (AID 2282963); details: HepG2, Attagene cis-factorial STAT3 reporter transcription; actives raise or lower the signal
Method in brief: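 HepG2 cells transiently transfected with cis-element-driven multiple reporter transcription units; after 24 h chemical exposure, reporter mRNA measured by RT-PCR, 6-FAM primer-extension labelling, HpaI digestion and capillary electrophoresis. Bidirectional fitting versus DMSO baseline.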

[7] = ATG_TA_CIS: Attagene CIS-FACTORIAL HepG2 Assay for human TA Basal Promoter (AID 2282964); details: HepG2 Attagene CIS-factorial TA basal promoter reporter; actives raise or lower the signal
Method in brief: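 Transient MRTU transfection of HepG2 preceded 24 h compound exposure. Reporter mRNA levels were then read by RT-PCR with capillary electrophoresis, and this background-control endpoint was fitted bidirectionally to DMSO.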

[8] = ATG_TCF_b_cat_CIS: Attagene CIS-FACTORIAL HepG2 Assay for human T-Cell-Factor with beta-catenin (TCF/b-cat) (AID 2282965); details: HepG2 TCF/beta-catenin cis-reporter transcription, actives raise or lower the signal
Method in brief: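 HepG2 cells transiently transfected with multiple cis-promoter-regulated reporter transcription units, so endogenous transcription factor activity is measured. Reporter mRNA read 24 hours after dosing by RT-PCR, fluorescent labelling and capillary electrophoresis; bidirectional fitting against DMSO.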

[9] = ATG_TAL_CIS: Attagene CIS-FACTORIAL HepG2 Assay for human TAL Basal Promoter (AID 2282966); details: HepG2 Attagene cis-factorial TAL promoter reporter; actives raise or lower the signal;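 also: background control endpoint measuring basal TAL promoter reporter mRNA not a specific factor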
Method in brief: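 Readout: reporter mRNA, fluorescence by CE. System: HepG2, transient multi-reporter transfection, endogenous TF activity. Exposure: 24 h. Analysis: bidirectional, DMSO-normalized; background control.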

[10] = ATG_TGFb_CIS: Attagene CIS-FACTORIAL HepG2 Assay for human Transforming Growth Factor (TGF) (AID 2282967); details: HepG2 Attagene CIS TGFb reporter, mRNA transcription; actives raise or lower the signal
Method in brief: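 After a 24-hour incubation with compound, transfected HepG2 cells were lysed for RNA; reporter cDNA was amplified, fluorescently end-labeled and separated by CE. DMSO served as baseline for bidirectional fits.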

[11] = ATG_VDRE_CIS: Attagene CIS-FACTORIAL HepG2 Assay for human Vitamin D Receptor Element (VDRE) (AID 2282968); details: HepG2 VDRE cis-reporter transcription, actives raise or lower the signal
Method in brief: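 HepG2 cells transiently transfected with cis-element reporter units, dosed 24 h; reporter mRNA measured by RT-PCR, 6-FAM labeling, HpaI digestion and capillary electrophoresis. Activity fitted bidirectionally against DMSO baseline.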

[12] = biological target: Nuclear receptor subfamily 1 group I member 3 (Homo sapiens) (UniProt Q14994); experiment: ATG_CAR_TRANS: Attagene TRANS-FACTORIAL HepG2 Assay for human Constitutive Androstane Receptor (CAR) (AID 2282969; active = hit-call score of the fitted dose curve at least 0.9, where 1 is the maximum;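 also: activators raise reporter mRNA above DMSO so AC50 marks induction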); details: HepG2 Attagene TRANS-FACTORIAL CAR reporter
Method in brief: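 HepG2 cells transiently transfected with multiplexed GAL4-UAS reporter units expressing chimeric NR-Gal4 proteins; compound exposure 24 h. Reporter mRNA measured by RT-PCR, 6-FAM labelling, HpaI digestion and capillary electrophoresis; gain-of-signal fitted against DMSO baseline.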

[13] = biological target: Steroid hormone receptor ERR1 (Homo sapiens) (UniProt P11474); experiment: ATG_ERRa_TRANS: Attagene TRANS-FACTORIAL HepG2 Assay for human Estrogen-Related Receptor alpha (ERRa) (AID 2282971; active = hit-call score of the fitted dose curve at least 0.9, where 1 is the maximum); details: HepG2 Attagene TRANS reporter, ERRa transactivation
Method in brief: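 HepG2 cells were transiently transfected with multiple GAL4-UAS reporter units, then dosed with compound for 24 h. Total RNA was reverse-transcribed, reporter cDNA PCR-amplified and fluorescently labelled, and fragments resolved by capillary electrophoresis; induction was compared with DMSO.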

[14] = biological target: X-box-binding protein 1 (Homo sapiens) (UniProt P17861); experiment: ATG_Xbp1_CIS: Attagene CIS-FACTORIAL HepG2 Assay for human X-box Binding Protein 1 (XBP1) (AID 2282972); details: HepG2 XBP1 cis-element reporter, Attagene multiplex; actives raise or lower the signal
Method in brief: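 HepG2 cells transiently transfected with multiple cis-element reporter units report endogenous TF activity; 24 h exposure, then reporter mRNA measured by RT-PCR, 6-FAM labelling, HpaI digestion and capillary electrophoresis. Bidirectional fitting versus DMSO.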

[15] = ATG_M_19_TRANS: Attagene TRANS-FACTORIAL HepG2 Assay for M19 Transcription Factor (Internal Marker) (AID 2282974; active = hit-call score of the fitted dose curve at least 0.9, where 1 is the maximum); details: HepG2 Attagene TRANS-FACTORIAL M19 internal marker reporter
Method in brief: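 24 h chemical exposure of transiently transfected HepG2 (MRTU library). RNA → oligo(dT) RT → PCR → 6-FAM labelling → HpaI cut → CE fluorescence. Positive-direction fit vs DMSO baseline; background internal-marker readout.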

[16] = ATG_GAL4_TRANS: Attagene TRANS-FACTORIAL HepG2 Assay for GAL4 (Internal Marker) (AID 2282976; active = hit-call score of the fitted dose curve at least 0.9, where 1 is the maximum); details: HepG2 Attagene TRANS GAL4 internal marker reporter
Method in brief: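 Fluorescence from capillary electrophoresis of labelled RT-PCR products quantifies reporter mRNA induction after 24 h dosing of HepG2 cells carrying transfected GAL4-UAS reporter transcription units. Vehicle DMSO serves as baseline.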

[17] = ATG_RORE_CIS: Attagene CIS-FACTORIAL HepG2 Assay for human RAR-related Orphan Receptor Element (RORE) (AID 2282959); details: HepG2 Attagene cis-factorial RORE reporter, mRNA; actives raise or lower the signal
Method in brief: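 Readout: fluorescent reporter mRNA by RT-PCR plus capillary electrophoresis, 24 h after dosing transfected HepG2 cells. Endogenous transcription factor activity on a cis promoter element is measured. Gain or loss of signal fitted against DMSO.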

[18] = biological target: Estrogen receptor (Homo sapiens) (UniProt P03372); experiment: ATG_ERa_TRANS: Attagene TRANS-FACTORIAL HepG2 Assay for human Estrogen Receptor alpha (ERa) (AID 2282970; active = hit-call score of the fitted dose curve at least 0.9, where 1 is the maximum); details: HepG2 Attagene TRANS ERa GAL4 reporter, mRNA
Method in brief: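 Transactivation via ERa-Gal4 chimera in HepG2; 24 hour incubation; reporter mRNA detected by fluorescence RT-PCR and capillary electrophoresis.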

[19] = biological target: Estrogen-related receptor gamma (Homo sapiens) (UniProt P62508); experiment: ATG_ERRg_TRANS: Attagene TRANS-FACTORIAL HepG2 Assay for human Estrogen-Related Receptor gamma (ERRg) (AID 2282977; active = hit-call score of the fitted dose curve at least 0.9, where 1 is the maximum;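 also: hits increase reporter signal over DMSO so potencies reflect activators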); details: HepG2 Attagene TRANS reporter, ERRg transactivation
Method in brief: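 Transient HepG2 transfectants, 24 h compound exposure, GAL4-UAS reporter mRNA by RT-PCR/6-FAM labelling/capillary electrophoresis; positive direction vs DMSO.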

[20] = biological target: Glucocorticoid receptor (Homo sapiens) (UniProt P04150); experiment: ATG_GR_TRANS: Attagene TRANS-FACTORIAL HepG2 Assay for human Glucocorticoid Receptor (GR) (AID 2282978; active = hit-call score of the fitted dose curve at least 0.9, where 1 is the maximum;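 also: activators score as hits since higher reporter transcript over DMSO is fitted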); details: HepG2 Attagene TRANS GR reporter, mRNA transcription
Method in brief: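 Transient MRTU transfection of HepG2 (GAL4-UAS reporters, exogenous NR-GAL4 chimeras), 24 h dosing. Readout: reporter transcript via RT-PCR + capillary electrophoresis fluorescence. Positive direction vs DMSO baseline.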

Measured: AC50

Sequence of X-box-binding protein 1 (Homo sapiens) (P17861 whole entry, looked up): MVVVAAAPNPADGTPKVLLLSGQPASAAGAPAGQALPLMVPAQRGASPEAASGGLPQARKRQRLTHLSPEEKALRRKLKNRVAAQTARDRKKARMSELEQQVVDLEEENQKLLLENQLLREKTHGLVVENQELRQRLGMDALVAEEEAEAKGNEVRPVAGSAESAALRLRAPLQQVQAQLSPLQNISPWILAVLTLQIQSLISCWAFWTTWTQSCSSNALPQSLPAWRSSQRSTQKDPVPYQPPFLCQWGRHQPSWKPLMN
Sequence of Signal transducer and activator of transcription 3 (Homo sapiens) (P40763 whole entry, looked up): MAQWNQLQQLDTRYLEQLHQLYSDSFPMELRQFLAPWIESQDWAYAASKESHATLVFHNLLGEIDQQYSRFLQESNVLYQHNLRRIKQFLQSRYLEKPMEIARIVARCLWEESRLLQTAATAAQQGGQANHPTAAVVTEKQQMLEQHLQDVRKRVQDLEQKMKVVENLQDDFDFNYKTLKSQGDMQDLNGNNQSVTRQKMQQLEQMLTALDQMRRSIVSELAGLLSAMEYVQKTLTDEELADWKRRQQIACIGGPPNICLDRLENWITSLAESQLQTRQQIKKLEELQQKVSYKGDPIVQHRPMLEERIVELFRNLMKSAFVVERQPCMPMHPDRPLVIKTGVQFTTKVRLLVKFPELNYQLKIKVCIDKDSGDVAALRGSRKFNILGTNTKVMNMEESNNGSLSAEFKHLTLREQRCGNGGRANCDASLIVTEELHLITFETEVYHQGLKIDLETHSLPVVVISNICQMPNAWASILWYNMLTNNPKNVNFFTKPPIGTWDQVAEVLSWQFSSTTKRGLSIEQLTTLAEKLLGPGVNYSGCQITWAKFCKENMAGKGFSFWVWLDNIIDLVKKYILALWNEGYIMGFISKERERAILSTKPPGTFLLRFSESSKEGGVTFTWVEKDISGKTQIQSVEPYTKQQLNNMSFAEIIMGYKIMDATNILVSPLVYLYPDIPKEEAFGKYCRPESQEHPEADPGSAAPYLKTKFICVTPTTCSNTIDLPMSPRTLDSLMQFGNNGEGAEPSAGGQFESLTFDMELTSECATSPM
Sequence of Transcription factor Sp1 (Homo sapiens) (P08047 whole entry, looked up): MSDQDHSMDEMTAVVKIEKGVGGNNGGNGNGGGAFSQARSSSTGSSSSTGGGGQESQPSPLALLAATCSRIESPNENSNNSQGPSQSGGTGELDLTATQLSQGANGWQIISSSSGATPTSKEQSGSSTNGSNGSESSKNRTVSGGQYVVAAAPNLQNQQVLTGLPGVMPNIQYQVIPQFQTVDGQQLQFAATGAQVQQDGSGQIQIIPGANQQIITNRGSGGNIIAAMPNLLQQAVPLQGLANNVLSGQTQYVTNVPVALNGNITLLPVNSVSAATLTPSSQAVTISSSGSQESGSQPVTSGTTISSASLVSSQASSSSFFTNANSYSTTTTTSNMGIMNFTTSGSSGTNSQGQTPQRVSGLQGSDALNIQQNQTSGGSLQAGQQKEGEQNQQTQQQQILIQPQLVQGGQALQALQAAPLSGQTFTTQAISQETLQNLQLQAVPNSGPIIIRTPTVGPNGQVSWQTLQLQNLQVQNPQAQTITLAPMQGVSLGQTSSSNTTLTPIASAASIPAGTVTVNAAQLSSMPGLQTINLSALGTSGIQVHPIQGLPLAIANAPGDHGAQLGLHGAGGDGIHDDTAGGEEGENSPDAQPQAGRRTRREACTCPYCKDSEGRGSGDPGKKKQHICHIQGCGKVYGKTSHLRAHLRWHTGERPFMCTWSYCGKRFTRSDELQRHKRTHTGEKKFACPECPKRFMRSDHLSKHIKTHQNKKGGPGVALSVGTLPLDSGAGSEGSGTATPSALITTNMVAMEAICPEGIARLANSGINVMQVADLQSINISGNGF
Sequence of Steroid hormone receptor ERR1 (Homo sapiens) (P11474 whole entry, looked up, the tested form may be a part): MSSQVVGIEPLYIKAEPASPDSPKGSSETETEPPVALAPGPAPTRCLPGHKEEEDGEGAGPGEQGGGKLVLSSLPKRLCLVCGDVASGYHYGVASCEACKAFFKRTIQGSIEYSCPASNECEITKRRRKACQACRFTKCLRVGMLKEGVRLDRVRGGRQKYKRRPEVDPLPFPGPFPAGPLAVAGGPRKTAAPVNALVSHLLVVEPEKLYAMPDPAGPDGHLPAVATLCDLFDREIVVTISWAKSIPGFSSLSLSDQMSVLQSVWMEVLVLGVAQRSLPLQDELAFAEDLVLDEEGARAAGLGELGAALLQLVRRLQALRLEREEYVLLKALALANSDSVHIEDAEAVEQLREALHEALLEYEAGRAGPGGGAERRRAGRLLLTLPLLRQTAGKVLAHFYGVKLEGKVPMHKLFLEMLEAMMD
Sequence of Glucocorticoid receptor (Homo sapiens) (P04150 whole entry, looked up, the tested form may be a part): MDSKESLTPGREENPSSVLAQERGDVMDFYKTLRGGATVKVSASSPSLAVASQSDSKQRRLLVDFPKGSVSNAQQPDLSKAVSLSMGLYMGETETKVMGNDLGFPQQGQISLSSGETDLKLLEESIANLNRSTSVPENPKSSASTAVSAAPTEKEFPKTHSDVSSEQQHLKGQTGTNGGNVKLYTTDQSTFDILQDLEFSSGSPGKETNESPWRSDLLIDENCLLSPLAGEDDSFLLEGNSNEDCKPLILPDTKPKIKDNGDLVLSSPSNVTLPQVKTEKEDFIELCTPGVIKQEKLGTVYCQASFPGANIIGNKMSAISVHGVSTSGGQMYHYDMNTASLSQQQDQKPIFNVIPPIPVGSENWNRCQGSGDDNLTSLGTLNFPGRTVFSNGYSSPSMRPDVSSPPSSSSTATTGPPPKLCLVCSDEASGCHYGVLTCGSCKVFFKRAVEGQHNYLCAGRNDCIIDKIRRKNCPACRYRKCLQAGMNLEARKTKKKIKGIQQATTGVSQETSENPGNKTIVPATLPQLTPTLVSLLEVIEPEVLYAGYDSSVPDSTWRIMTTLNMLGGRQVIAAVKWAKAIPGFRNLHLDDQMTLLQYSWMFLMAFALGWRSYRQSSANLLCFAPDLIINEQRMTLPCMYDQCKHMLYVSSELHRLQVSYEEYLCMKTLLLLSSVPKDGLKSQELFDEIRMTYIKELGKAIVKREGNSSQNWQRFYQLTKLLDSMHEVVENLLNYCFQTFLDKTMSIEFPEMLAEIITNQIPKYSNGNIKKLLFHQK
Sequence of Estrogen receptor (Homo sapiens) (P03372 whole entry, looked up, the tested form may be a part): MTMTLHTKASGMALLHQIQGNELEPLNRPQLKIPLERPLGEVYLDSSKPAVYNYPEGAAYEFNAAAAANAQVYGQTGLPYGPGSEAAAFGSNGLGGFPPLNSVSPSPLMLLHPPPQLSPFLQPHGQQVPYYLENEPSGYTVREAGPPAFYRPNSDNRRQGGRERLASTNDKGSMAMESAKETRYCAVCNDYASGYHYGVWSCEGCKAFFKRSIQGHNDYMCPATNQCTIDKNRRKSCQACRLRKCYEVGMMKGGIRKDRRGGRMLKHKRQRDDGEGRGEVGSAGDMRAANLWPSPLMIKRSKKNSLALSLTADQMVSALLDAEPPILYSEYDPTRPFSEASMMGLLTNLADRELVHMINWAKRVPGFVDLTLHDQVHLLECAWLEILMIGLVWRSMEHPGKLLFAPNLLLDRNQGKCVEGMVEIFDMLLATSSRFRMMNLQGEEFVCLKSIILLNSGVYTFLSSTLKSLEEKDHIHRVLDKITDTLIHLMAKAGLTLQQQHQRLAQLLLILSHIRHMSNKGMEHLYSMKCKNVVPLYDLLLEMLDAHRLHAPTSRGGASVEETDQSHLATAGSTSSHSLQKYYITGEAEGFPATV
Sequence of Estrogen-related receptor gamma (Homo sapiens) (P62508 whole entry, looked up, the tested form may be a part): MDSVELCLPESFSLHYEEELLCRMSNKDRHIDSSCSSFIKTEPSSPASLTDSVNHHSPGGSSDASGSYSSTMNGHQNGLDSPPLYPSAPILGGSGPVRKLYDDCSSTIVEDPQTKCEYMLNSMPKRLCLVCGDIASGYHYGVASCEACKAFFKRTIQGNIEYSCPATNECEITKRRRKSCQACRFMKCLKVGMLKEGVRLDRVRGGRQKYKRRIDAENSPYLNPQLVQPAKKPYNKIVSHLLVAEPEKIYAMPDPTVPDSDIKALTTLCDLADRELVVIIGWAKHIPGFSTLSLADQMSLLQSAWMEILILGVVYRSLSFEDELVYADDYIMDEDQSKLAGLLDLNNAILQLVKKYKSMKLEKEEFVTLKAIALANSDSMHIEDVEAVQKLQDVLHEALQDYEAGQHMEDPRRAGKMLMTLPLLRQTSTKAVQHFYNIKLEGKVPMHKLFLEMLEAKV
Sequence of Nuclear receptor subfamily 1 group I member 3 (Homo sapiens) (Q14994 whole entry, looked up, the tested form may be a part): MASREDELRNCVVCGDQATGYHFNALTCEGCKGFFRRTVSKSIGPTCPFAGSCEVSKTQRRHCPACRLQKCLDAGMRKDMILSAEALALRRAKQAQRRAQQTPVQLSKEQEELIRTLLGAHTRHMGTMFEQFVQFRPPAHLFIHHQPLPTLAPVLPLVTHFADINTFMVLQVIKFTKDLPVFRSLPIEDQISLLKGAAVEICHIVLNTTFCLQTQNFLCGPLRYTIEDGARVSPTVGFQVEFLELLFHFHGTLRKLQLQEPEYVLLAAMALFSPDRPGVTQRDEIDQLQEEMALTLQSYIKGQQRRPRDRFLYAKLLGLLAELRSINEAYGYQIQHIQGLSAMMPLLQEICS

CN(CCO)S(=O)(=O)C(F)(F)C(F)(F)C(F)(F)C(F)(F)C(F)(F)C(F)(F)C(F)(F)C(F)(F)F
not listed: [17] | [18] | [19] | [20]
inactive: all other assays above

CN(Cc1cnc2nc(N)nc(N)c2n1)c1ccc(C(=O)N[C@@H](CCC(=O)O)C(=O)O)cc1
active: [1] 58.9 µM
not listed: [2] | [11] | [12] | [13] | [15] | [19] | [20]
inactive: all other assays above

CCCCC(CC)C(=O)O (configuration not stated)
inactive: [1] | [2] | [3] | [5] | [6] | [8] | [9] | [10] | [14] | [15] | [16]

FC(F)=C(F)C(F)(F)C(F)(F)C(F)(F)C(F)F
not listed: [12] | [13] | [17] | [19] | [20]
inactive: all other assays above

CCCC=O
not listed: [4] | [8] | [12] | [17] | [18]
inactive: all other assays above

OCC(CO)(CBr)CBr
not listed: [5] | [11] | [12] | [13] | [16] | [17] | [18] | [20]
inactive: all other assays above

NC(C(F)(F)F)C(F)(F)F
inactive: [1] | [2] | [3] | [5] | [6] | [7] | [9] | [10] | [13] | [14]

CN(C)CCOC(c1ccccc1)c1ccccc1
active: [1] 151 µM | [5] 45.5 µM
inactive: [17] | [3] | [4] | [6] | [7] | [9] | [10] | [14]
